Screening results from PubChem.
hNpr1 antagonist: human Npr1 receptor antagonism; hit rate 1.6% among 76,000; HEK293 hNpr1 GloSensor cGMP, ANP-stimulated luminescence; P16066; Potency, µM (doses to about 46.3 µM), for inactives: top-dose activity change, negative = inhibition, most hits filed as inhibitors; calls by dose curve; further: nearly all actives have a fitted effect of over 60% in size
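Compound pre-incubated 30 min at room temperature on GloSensor-loaded HEK293 cells stably carrying hNpr1 and the pGS-40F cGMP biosensor. Stimulation uses hNppA at 0.1 nM final; luminescence is taken at baseline and 20 min post-agonist.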
Luciferase inh: Photinus pyralis luciferase inhibition; P08659; purified P. pyralis luciferase, luminescence, biochemical; hit rate 2.5% among 76,000; Potency, µM (doses to about 115 µM), hits mostly inhibitors; AID 1347043; further: nearly all actives have a fitted effect of over 65% in size
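Inhibitors were tested against purified firefly luciferase in a biochemical, low-substrate format (both substrates at 10uM) and luminescence measured with a CCD imager.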
HEK293 tox: HEK 293 cell cytotoxicity; HEK 293 viability, ATP luminescence (CellTiter-Glo), 48-72 h; Potency, µM (titrated, usually from 115 µM), for the others: at the top dose activity change, negative = cytotoxicity, usual class: inhibitors; hit rate 6.6% among 94,000; AID 1345083; further: nearly all actives have a fitted effect of over 60% in size
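CellTiter-Glo luminescence (cellular ATP) was read after 48 or 72 hr of compound exposure at 37 degree Celsius. Cells were HEK 293 plated at 250 cells/well.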
NIH3T3 tox: cytotoxic compounds in NIH 3T3 cells. hit rate 4.3% among 94,000. Potency, µM (doses to about 96.7 µM), for inactives: top-dose activity change, negative = cytotoxicity, most hits filed as inhibitors. NIH 3T3 viability, CellTiter-Glo ATP luminescence, 48-72 h; further: nearly all actives have a fitted effect of over 55% in size
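Cytotoxicity was measured by CellTiter-Glo ATP luminescence after 48 or 72 h compound exposure at 37 °C. Mouse NIH 3T3 fibroblasts were seeded at 400 cells/well and dosed by 23 nL pin transfer.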
GPT2 inh: blocks human glutamate pyruvate transaminase 2. Q8TD30. Recombinant GPT2, coupled pyruvate oxidase/HRP Amplex Red fluorescence. Potency, µM (series often up to 57.7 µM), inactives show top-dose activity change, negative = inhibition, most hits filed as inhibitors. hit rate 0.25% among 100,000; further: nearly all actives have a fitted effect of over 60% in size
Target sequence (Q8TD30 whole entry, looked up): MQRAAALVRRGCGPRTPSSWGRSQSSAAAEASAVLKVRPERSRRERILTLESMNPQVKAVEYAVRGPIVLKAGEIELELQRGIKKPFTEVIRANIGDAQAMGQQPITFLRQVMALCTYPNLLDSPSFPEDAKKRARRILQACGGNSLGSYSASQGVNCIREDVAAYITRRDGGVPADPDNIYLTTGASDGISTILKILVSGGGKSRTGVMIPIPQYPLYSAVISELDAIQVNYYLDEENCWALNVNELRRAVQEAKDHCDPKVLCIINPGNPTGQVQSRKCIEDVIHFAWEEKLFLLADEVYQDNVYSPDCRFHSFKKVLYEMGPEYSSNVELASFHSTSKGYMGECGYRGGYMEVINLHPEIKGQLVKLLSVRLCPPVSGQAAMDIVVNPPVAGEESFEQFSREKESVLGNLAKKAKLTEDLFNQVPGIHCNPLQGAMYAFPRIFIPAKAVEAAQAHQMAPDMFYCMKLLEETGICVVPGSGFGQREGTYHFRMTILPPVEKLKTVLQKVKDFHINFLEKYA
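Fluorescence read-out: pyruvate from GPT2 turnover coupled to pyruvate oxidase, HRP and Amplex Red (0.2mM ThPP, 0.2U/mL PO and HRP, 50uM Amplex final). Substrates 250uM a-KG, 2mM L-alanine; enzyme 10ng/uL; 30 min RT.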
Active calls of the source: *; i = inactive; ? = inconclusive; / = no result given; [ ] = remark or other dose. An excerpt weighted towards active compounds, which were near 10% of everything screened. Unless noted, the call rests on the fitted dose curve; in most records, active means well fitted curve in the direction sought with a large enough effect; inconclusive means small, poorly fitted or top-dose-only effect, or another doubt; inactive means no such curve, though single readings can be large; an effect the other way counts as inactive or inconclusive. On the % scale 0 is the no-effect control and ±100 the full control effect; potency means the concentration at half of the fitted maximal effect.

SMILES	hNpr1 antagonist	Luciferase inh	HEK293 tox	NIH3T3 tox	GPT2 inh
COc1cccc(-c2cc(C(=O)Nc3cccc(C(F)(F)F)c3)c3cnn(C)c3n2)c1	/	/	32µM*	?	/
O=C(C1CCCC1)N1CCCC(C(=O)N2CCCC(c3nc4ncccc4[nH]3)C2)C1 (centres undefined)	/	/	-15%	-26%	i
COCCOC(=O)N1CCC(Oc2cnc3c(ccn3-c3cncnc3)c2)CC1	7%[70.6 µM]	i	?	?	1%[88.5 µM]
CN1CCCCCC(O)c2cc(C(=O)Nc3cccc(OC(F)(F)F)c3)ccc21 (centres undefined)	?	i	25µM*	28µM*	?
C[C@@H]1O[C@@H](O[C@H]2[C@H](OC(=O)[C@]34CCC(C)(C)C[C@H]3C3=CCC5[C@@]6(C)C[C@H](O)[C@H](O[C@@H]7O[C@H](CO[C@@H]8OC[C@H](O)[C@H](O)[C@H]8O)[C@@H](O)[C@H](O)[C@H]7O)C(C)(C)C6CC[C@@]5(C)[C@]3(C)C[C@H]4O)OC[C@@H](O)[C@@H]2O)[C@H](O)[C@H](O[C@@H]2OC[C@](O)(CO)[C@H]2O)[C@H]1O[C@@H]1OC[C@H](O)[C@H](O[C@@H]2OC[C@@H](O)[C@H](O)[C@H]2O)[C@H]1O (some centres undefined)	/	/	/	/	i[11.5 µM]
COc1ccccc1NC(=O)c1cc(-c2ccc(C(F)(F)F)cc2)nc2c1cnn2C	/	/	-9%	-22%	/
COc1cccc(-c2ccc(CN3CCCC(NC(=O)c4ccc(C)cc4)C3)cc2)c1 (centres undefined)	/	/	22µM*	?	?
O=C(c1cc2ccccc2[nH]1)N1CCN(c2cc(-c3ccccc3)[nH]n2)CC1	-10%	?	?	35µM*	i
CN(C)c1cc(=O)c2ccnc(-c3ccc(O)c(F)c3)c2o1	-2%[70.6 µM]	i	0%[172 µM]	32µM*	i
Cc1ccccc1C(=O)NC1CCN(Cc2cccc(-c3cccs3)c2)CC1	/	/	?	?	i
CN(C)C[C@@H]1CN(Cc2ccccn2)C[C@H]1NC(=O)c1cc(F)cc(F)c1	2%	i	?	-24%	1%
COc1ccc(C(=O)N2CCC3(CC2)N=C(c2cccc(Br)c2)NO3)cc1OC	?	i	?	?	i
COc1ccc(Cl)cc1-c1ccc2c(c1)C(=O)N1CCN(C(=O)c3ccccc3)C[C@@H]1C(=O)N2	2%	i	28µM*	?	?
O=c1cc(N2CCOCC2)oc2c(NCc3cnccn3)nccc12	4%[70.6 µM]	i	-3%[172 µM]	100µM*	i
Cc1cc(C)c(CNC(=O)c2nc(-c3ccc(CO)cc3)cc3c2ccn3C(C)C)c(=O)[nH]1	4%	i	79µM*	?	-7%
Cn1nc(-c2nncn2CC2CC2)c2c1CCN(C(=O)c1cn[nH]c1-c1ccccc1)C2	8%	?	i	i	-1%
CCOCCCNC(=O)C1CCCN1Cc1cccc(-c2cccc(OC)c2)c1 (centres undefined)	/	/	25µM*	32µM*	i
CC1CCN(C(=O)C2COC3(CCC(C)CC3)N2C(=O)c2ccc(F)cc2)CC1 (centres undefined)	-3%	i	-22%	?	-2%
COc1ccc(C(=O)N2CCC3(CC2)OC(=O)N(Cc2cccnc2)C3(C)c2ccccc2)cn1 (centres undefined)	0%	i	i	40µM*	2%
O=C(Nc1ccc([C@@H](O)[C@H]2COCC(=O)N2Cc2ccccc2)cc1)c1ccc(F)cc1	-9%[70.6 µM]	i	100µM*	?	-9%[88.5 µM]
CC1(Cc2ccc3c(c2)OCO3)CCCN(C(=O)N2CCOCC2)C1 (centres undefined)	-7%	i	-29%	-17%	-2%
CS(=O)(=O)N(C[C@H]1O[C@H](Cc2cc(-c3ccccc3)on2)CC[C@@H]1O)S(C)(=O)=O	-1%	i	0%	?	-12%
COc1ccc(-c2noc([C@@H]3C[C@H](NCc4ccc(S(C)(=O)=O)cc4)CN3C)n2)cc1	?	45µM*	?	-29%	0%
O=C(N[C@H]1CO[C@H]2[C@@H]1OC[C@@H]2n1cc(-c2ccccc2)nn1)c1ccc(C(F)(F)F)cc1	?	i	40µM*	?	4%
CC1=C(C(=O)Nc2ccccc2)C(c2cc(C)ccc2C)N2C(CC(=O)NC(C)C)=CSC2=N1 (centres undefined)	-26%	i	40µM*	?	3%
SMILES	hNpr1 antagonist	Luciferase inh	HEK293 tox	NIH3T3 tox	GPT2 inh
Cc1oc2ccn(Cc3cccc(F)c3)c(=O)c2c1C(=O)NCC1CCCCC1	-16%	i	40µM*	40µM*	4%
O[C@H]1[C@H](NCc2ccc(OC(F)(F)F)cc2)[C@H]2CO[C@H](O2)[C@@H]1N1CCC(Cc2ccccc2)CC1	?	i	45µM*	?	0%
Cn1ccnc1CN1CC2(CCN(C(=O)C3CC3)CC2)CC1C(=O)O (centres undefined)	13%	i	1%	-1%	-1%
COc1ccccc1-c1cccc(CN2CCC(NC(=O)c3ccccc3)CC2)c1	/	/	?	?	-12%
Clc1ccc(-c2cnc([C@@H]3COCCN3Cc3c[nH]c4ccccc34)[nH]2)s1	?	i	71µM*	79µM*	0%[88.5 µM]
CCOC(=O)C1(Cc2ccc(Cl)cc2)CCN(Cc2ccc(OC)cc2O)CC1	?	i	?	?	-11%
OCc1cc(CC2(NCc3ccc(C(F)(F)F)cc3)COC2)no1	5%[70.6 µM]	i	-24%[172 µM]	-20%[174 µM]	-6%[88.5 µM]
NC(=O)Cc1c[nH]c2ncc(-c3ccc(F)cc3)cc12	1%[70.6 µM]	?	-7%[230 µM]	?	i
Cn1ncc2c(C(=O)NCc3cccc(C(F)(F)F)c3)cc(-c3cccnc3)nc21	/	/	?	?	-7%
CCOC(=O)c1ccc(N2CCN(CCC3c4cccnc4C(=O)N3c3c(C)cccc3C)CC2)cc1 (centres undefined)	/	/	35µM*	?	4%[27.3 µM]
COCc1nc(-c2ccc(OC3CN(C(=O)c4ccc(OC)cc4)C3)cc2)no1	1.4µM*	i	?	?	5%
C#CCNC(=O)c1nc(-c2cc(Cl)cc(Cl)c2)c2ccccn12	-1%[70.6 µM]	i	63µM*	-6%[138 µM]	i
CCc1ccccc1S(=O)(=O)N1C[C@@H](F)C[C@H]1C(=O)N1CCc2ccccc2C1	1%	i	?	32µM*	i
CN1CC(=O)N(c2ccccc2)Cc2c1ncnc2N1CCN(c2ccccn2)CC1	12%	i	-2%	-7%	-1%
Cn1cc(-c2ccccc2)cc1C(=O)NCc1cccs1	-2%	i	?	?	i
COc1cc(OC)cc(OCc2nc3c(n2Cc2ccccc2)C(=O)N(Cc2cccc(Cl)c2)CCN3)c1	-7%	i	40µM*	22µM*	i
O=S(=O)(NCC1CCOCC1)c1ccc(F)cc1F	2%	i	2%	-2%	4%
O=C(C1CC1)N1CCCC(Cc2noc(-c3ccccc3)n2)C1 (centres undefined)	4%	?	?	?	i
COc1ccc(C(=O)Nc2cccc(-c3nnc4n3CCCC4)c2)cc1OC	-1%	i	?	i	i
